PLAP activator = PLAP enzyme activators, biochemical, luminescence, HTS | purified PLAP enzyme, luminescent substrate read-out; active compounds read high | 96,000 tested, 1.2% active | activation fold at 20 µM | Alkaline phosphatase, placental type (Homo sapiens), P05187; in the data active means activation fold above about 2
CYP2C19 inhib = blockers of cytochrome P450 2C19 activity – biochemical, luminescence, ADME assay, primary screen | inhibition, % at 5 µM | CYP2C19 Supersomes, luciferin-H EGE luminescence, 30 min | 96,000 tested, 21% active;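 active means CYP2C19 inhibition above a set limit at 5 µM in the primary screen, cut at about 50% in these data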;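 further: plate controls were negative control wells for no effect and 2.5 mM tranylcypromine positive control for full effect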
CYP2C9 act = human CYP2C9 activators, primary screen, biochemical, luminescence. 96,000 tested, 1.4% active. Cytochrome P450 2C9 (Homo sapiens), P11712. recombinant CYP2C9, luciferin-H conversion; active compounds read high; factor 1 = untreated enzyme, 0 = blocked. activation factor at 5 µM;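 active means activation factor of 2 or more for CYP2C9 at a 5 µM dose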;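 further: 0 = sulfaphenazole-blocked wells and 1 = vehicle-only wells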
Target sequence (P11712 whole entry, looked up): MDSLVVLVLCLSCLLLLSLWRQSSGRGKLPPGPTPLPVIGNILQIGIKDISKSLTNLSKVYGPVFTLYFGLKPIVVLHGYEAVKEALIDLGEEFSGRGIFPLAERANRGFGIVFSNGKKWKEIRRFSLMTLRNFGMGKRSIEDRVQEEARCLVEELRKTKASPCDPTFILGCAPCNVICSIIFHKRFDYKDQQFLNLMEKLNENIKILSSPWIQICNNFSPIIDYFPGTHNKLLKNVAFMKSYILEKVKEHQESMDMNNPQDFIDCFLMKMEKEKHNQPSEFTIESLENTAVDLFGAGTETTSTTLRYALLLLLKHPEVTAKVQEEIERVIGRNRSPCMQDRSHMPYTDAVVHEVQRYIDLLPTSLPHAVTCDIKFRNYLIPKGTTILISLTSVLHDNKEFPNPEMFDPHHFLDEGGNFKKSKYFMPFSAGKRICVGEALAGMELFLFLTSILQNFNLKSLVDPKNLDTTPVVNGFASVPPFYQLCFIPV
CYP2C19 activ = human CYP2C19 activators, primary screen, biochemical, luminescence; recombinant CYP2C19, luciferin-H EGE luminescence; active compounds read high; 0 = fully inhibited enzyme, 1 = untreated enzyme; 96,000 tested, under 10 active; activation factor at 5 µM; Cytochrome P450 2C19 (Homo sapiens), P33261;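 active means activation factor of at least 2 at 5 µM in the primary screen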;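 further: 0 = wells with 2.5 mM tranylcypromine and 1 = vehicle-only wells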
CYP2C9 inhib = blockers of cytochrome P450 2C9 activity – biochemical, luminescence, ADME assay, primary screen; 96,000 tested, 20% active; CYP2C9 Supersomes, luciferin-H conversion; P11712; AID 777, 2007; inhibition, % at 5 µM;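 active means blocking of liver enzyme CYP2C9 beyond about 50% at 5 µM, limit read from the data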
The depositor's hits bear a star. An excerpt weighted towards active compounds, which were near 31% of everything screened.

SMILES	PLAP activator	CYP2C19 inhib	CYP2C9 act	CYP2C19 activ	CYP2C9 inhib
COc1ccc(NC(=O)c2oc3ccccc3c2NC(=O)c2ccco2)cc1	1.2	60*	0.8	0.4	19
O=c1c2ccccc2nc(/C=C/c2ccc([N+](=O)[O-])o2)n1CCCO	0.9	16	0.9	0.8	11
Cc1ccc(NC(=O)c2cc(N3C(=O)C4CC=CCC4C3=O)ccc2N2CCOCC2)cc1Cl (stereo not drawn)	1.1	2	0.9	1	7
Cc1cc(C)cc(C(=O)N2CCC(C(N)=O)CC2)c1	1	0	1.8	1	-81
Cc1noc(C)c1C(=O)N1CCCC1	0.9	6	1	0.9	-5
CC(=O)c1ccc(OC(C)C)c(CSc2nc(O)cc(=O)[nH]2)c1	1.3	-8	0.4	1.1	59*
c1ccc(-c2noc(-c3ccc4ccccc4c3)n2)nc1	0.9	20	1	0.8	-5
N#CC1(c2ccccc2)CCCN1C(=O)c1ccco1 (stereo not drawn)	0.9	10	0.9	0.9	8
CC(C)CCn1c(=O)c2ccccc2n2c(CN(C)Cc3ccccc3)nnc12	1.6	35	0.7	0.7	26
COc1cc2[nH]c(=O)n(CCCCCC(=O)NCCc3c[nH]c4ccccc34)c(=O)c2cc1OC	1.7	64*	0.3	0.4	67*
CCOC(=O)Cc1nnc(Nc2cccc(C)c2)c2ccccc12	1	-3	1.1	1	-7
O=C(COc1ccc(S(=O)(=O)NC2CCCCC2)cc1)NCc1cccnc1	0.8	-10	0.7	1.1	30
CC1Cc2nc(SCC(=O)Nc3ccc(F)cc3)n(C)c(=O)c2S1 (stereo not drawn)	0.8	14	0.4	0.9	64*
Cc1ccccc1C(=O)c1cccn1CC(=O)NCc1ccc2c(c1)OCO2	0.7	62*	0.3	0.4	74*
COc1ccccc1N(CC(=O)Nc1ccc2c(c1)OCCO2)S(C)(=O)=O	1.4	-2	0.7	1	31
O=C(CC1CCS(=O)(=O)C1)Nc1ccc[nH]c1=O (stereo not drawn)	1.1	15	1.1	0.8	-5
COc1ccc(C2=Nn3c(nnc3-c3ccncc3)SC2)cc1OC	0.9	26	0.4	0.7	61*
CN(C)C(=O)CSc1nnc([C@H](Cc2c[nH]c3ccccc23)NC(=O)OC(C)(C)C)o1	1.3	10	0.9	0.9	13
CCCn1nnnc1SCC(=O)NCc1cccs1	0.9	73*	1.1	0.3	-6
COC(C(=O)Nc1cccc(F)c1)c1ccccc1 (stereo not drawn)	1	50*	0.8	0.5	23
O=C(COc1ccc(S(=O)(=O)N2CCCCC2)cc1)NCc1ccncc1	1.2	92*	0.1	0.1	92*
COc1ccc(Cc2nc3ccc(S(N)(=O)=O)cc3[nH]2)cc1OC	1.4	16	0.7	0.8	29
CCC(Sc1ncccc1C(=O)OCCN1CCCC1=O)C(=O)NCc1ccco1 (stereo not drawn)	1.6	-9	0.9	1.1	15
Cc1csc(NC(=O)CSc2nc3sc(C)c(C)c3c(=O)[nH]2)n1	1.4	12	0.1	0.9	86*
Cc1nc(=O)c(-c2ccccc2)c(C)n1CCCCCC(=O)O	1	-4	1	1	0
SMILES	PLAP activator	CYP2C19 inhib	CYP2C9 act	CYP2C19 activ	CYP2C9 inhib
O=C(c1cccs1)N1CCN(Cc2cccnc2)CC1	1	83*	0.6	0.2	37
O=C(CN1CCC(n2nnc3cc(F)ccc32)CC1)NCCc1nc2ccccc2[nH]1	1.2	-5	1	1	-3
COc1cc(C2C3C(=O)N(c4ccccc4)C(=O)C3ON2c2ccccc2)cc(OC)c1OC (stereo not drawn)	1.3	50*	0.8	0.5	23
O=c1ccc(NS(=O)(=O)c2ccc(Cl)cc2)cn1Cc1ccc(Cl)c(Cl)c1	1.2	97*	0.1	0	90*
N#CCC(CNc1ncc(C(F)(F)F)cc1Cl)OC(=O)c1cccc([N+](=O)[O-])c1 (stereo not drawn)	0.9	96*	0.3	0	68*
Cc1ccc(Oc2ccc(NC(=O)CCC(=O)OCC(=O)c3cccs3)cc2)cc1C	1	7	1	0.9	-1
